About 79,000 compounds went through this panel and 15% of them were active in at least one assay; those are over-represented in the sample as a whole. Unmarked numbers belong to inactive results. Active and inactive are the calls of the source. Rule as the data show it: active = growth inhibition above about 70%; inactive = the rest.

A short description of experiment [1]: NCI Yeast Anticancer Drug Screen. Data for the rad50 strain (AID 155).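 Also: 0% = growth of vehicle-only cultures of the same strain.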 The conditions noted are these: S. cerevisiae rad50 strain growth inhibition, hits give high values. Summed up: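 Genetically altered yeast (DNA repair pathway); compound treatment; growth inhibition vs vehicle ctrl.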
Experiment [2] in a line: NCI Yeast Anticancer Drug Screen. Data for the mec2-1 strain (AID 157). The conditions noted are these: S. cerevisiae mec2-1 strain, hits give high values. Summed up: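 Readout is yeast growth inhibition, normalised to vehicle-treated controls, in the mec2-1 strain exposed to compound.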
Experiment [3] can be described thus: NCI Yeast Anticancer Drug Screen. Data for the sgs1 mgt1 strain (AID 161).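 Also: 0% = growth of cultures given vehicle only.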 The conditions noted are these: S. cerevisiae sgs1 mgt1 strain, hits give high values. Summed up: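 Compounds are added to genetically altered yeast, and growth is compared with cultures given vehicle alone to give percent inhibition.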
Experiment [4] in a line: NCI Yeast Anticancer Drug Screen. Data for the cln2 rad14 strain (AID 165).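 Also: 0% = growth equal to vehicle treated cultures.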 The conditions noted are these: S. cerevisiae cln2 rad14 strain, hits give high values. The gist of the method:
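Relative to vehicle controls, growth inhibition of compound-treated cln2 rad14 yeast was recorded.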

Experiment [5] can be described thus: NCI Yeast Anticancer Drug Screen. Data for the bub3 strain (AID 167). The settings on record: S. cerevisiae bub3 mutant strain, hits give high values. The gist of the method: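 Yeast carrying a defined mutation is treated with each compound, and growth is compared with that of vehicle-exposed cells to give inhibition.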
Experiment [6] in a line: NCI Yeast Anticancer Drug Screen. Data for the mlh1 rad18 strain (AID 175). The settings on record: S. cerevisiae mlh1 rad18 strain growth inhibition, hits give high values. The gist of the method: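 Test agents were incubated with a yeast strain of defined genotype (DNA damage repair defect). Inhibition of growth was derived by comparison with vehicle-exposed cultures.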

Where [7] appears, read: at 5.0 µM (retest, dose inferred, filed as 0.5).
Setting [8] is: at 50.0 µM (retest, dose inferred, filed as 5.0).

For `CNCC(OB(c1ccccc1)c1ccccc1)c1ccccc1` (stereo not given), the growth inhibition in experiment [1] (setting [7]) is 4%; in experiment [1] (setting [8]), 99% (active); in experiment [1] (at 50.0 µM), -22.9%; in experiment [2] (setting [7]), 12%; in experiment [2] (setting [8]), 99% (active); in experiment [2] (at 50.0 µM), -5.2%. The growth inhibition in experiment [3] (setting [7]) is 1%; in experiment [3] (setting [8]), 95% (active); in experiment [3] (at 50.0 µM) it was 61.7%; in experiment [4] (setting [7]) it was 9%; in experiment [4] (setting [8]), 99% (active); in experiment [4] (at 50.0 µM) it was -26.6%. The growth inhibition is -7% in experiment [5] (setting [7]); 99% (active) in experiment [5] (setting [8]); 5.75% in experiment [5] (at 50.0 µM); 0% in experiment [6] (setting [7]); 99% (active) in experiment [6] (setting [8]); 44.1% in experiment [6] (at 50.0 µM).
Turning to `COC(CC[P+](c1ccccc1)(c1ccccc1)c1ccccc1)(C(=O)c1ccccc1)c1ccccc1` (stereo not given), the growth inhibition in experiment [1] (setting [7]) is 91% (active); in experiment [1] (setting [8]), 99% (active); in experiment [1] (at 50.0 µM), 98.7% (active); in experiment [2] (setting [7]), 97% (active); in experiment [2] (setting [8]), 99% (active); in experiment [2] (at 50.0 µM), 99.7% (active). Also, the growth inhibition in experiment [3] (setting [7]) is 88% (active); in experiment [3] (setting [8]), 99% (active); in experiment [3] (at 50.0 µM), 99.8% (active); in experiment [4] (setting [7]) it was 90% (active); in experiment [4] (setting [8]) it was 99% (active); in experiment [4] (at 50.0 µM), 98.8% (active). In addition, the growth inhibition in experiment [5] (setting [7]) is 94% (active); in experiment [5] (setting [8]) it was 100% (active); in experiment [5] (at 50.0 µM), 99.7% (active); in experiment [6] (setting [7]), 92% (active); in experiment [6] (setting [8]), 100% (active); in experiment [6] (at 50.0 µM), 99.5% (active).
On to `CN(C)CCC(=O)c1ccc2c(ccc3ccccc32)c1`, for which the growth inhibition in experiment [1] (setting [7]) is 5%; in experiment [1] (setting [8]) it was 36%; in experiment [1] (at 50.0 µM), 69.7%; in experiment [2] (setting [7]), 10%; in experiment [2] (setting [8]) it was 83% (active); in experiment [2] (at 50.0 µM) it was 66.8%. Besides, the growth inhibition in experiment [3] (setting [7]) was 8%; in experiment [3] (setting [8]), 92% (active); in experiment [3] (at 50.0 µM), 90.5% (active); in experiment [4] (setting [7]), -3%; in experiment [4] (setting [8]), 51%; in experiment [4] (at 50.0 µM), -7.8%. Also, the growth inhibition in experiment [5] (setting [7]) is 6%; in experiment [5] (setting [8]), 94% (active); in experiment [5] (at 50.0 µM), 84.7% (active); in experiment [6] (setting [7]) it was 0%; in experiment [6] (setting [8]), 90% (active); in experiment [6] (at 50.0 µM) it was 77.2% (active).
On to `COc1ccc(C2SC(N)=Nc3c2c(C)nn3C(=O)c2ccccc2O)cc1OC` (stereo not given), for which the growth inhibition in experiment [1] (setting [7]) is -9%; in experiment [1] (setting [8]), 74% (active); in experiment [1] (at 50.0 µM) it was 53.3%; in experiment [2] (setting [7]) it was -15%; in experiment [2] (setting [8]) it was 81% (active); in experiment [2] (at 50.0 µM) it was 35.2%. Further, the growth inhibition in experiment [3] (setting [7]) was -8%; in experiment [3] (setting [8]) it was 70% (active); in experiment [3] (at 50.0 µM), 75.3% (active); in experiment [4] (setting [7]) it was -20%; in experiment [4] (setting [8]), 24%; in experiment [4] (at 50.0 µM), -19%. The growth inhibition was -19% in experiment [5] (setting [7]); 31% in experiment [5] (setting [8]); 74.3% (active) in experiment [5] (at 50.0 µM); 1% in experiment [6] (setting [7]); 91% (active) in experiment [6] (setting [8]); 65.5% in experiment [6] (at 50.0 µM).
Take `CCCCCCCCCCCCCCCCCCOP(=O)([O-])OCC[N+](C)(C)C`: the growth inhibition in experiment [1] (setting [7]) is 14%; in experiment [1] (setting [8]), 99% (active); in experiment [1] (at 50.0 µM), 90.5% (active); in experiment [2] (setting [7]), -2%; in experiment [2] (setting [8]) it was 99% (active); in experiment [2] (at 50.0 µM), 92% (active). Further, the growth inhibition is -2% in experiment [3] (setting [7]); 99% (active) in experiment [3] (setting [8]); 92.5% (active) in experiment [3] (at 50.0 µM); 15% in experiment [4] (setting [7]); 89% (active) in experiment [4] (setting [8]); 89.5% (active) in experiment [4] (at 50.0 µM). The growth inhibition in experiment [5] (setting [7]) was 7%; in experiment [5] (setting [8]), 99% (active); in experiment [5] (at 50.0 µM), 90.3% (active); in experiment [6] (setting [7]) it was 10%; in experiment [6] (setting [8]) it was 99% (active); in experiment [6] (at 50.0 µM) it was 91.6% (active).
As for `COc1ccc(NC(=O)/C(=C/c2ccccc2)C(C)=O)cc1`, the growth inhibition in experiment [1] (setting [7]) was 59%; in experiment [1] (setting [8]), 98% (active); in experiment [1] (at 50.0 µM), 98.1% (active); in experiment [2] (setting [7]), 57%; in experiment [2] (setting [8]), 99% (active); in experiment [2] (at 50.0 µM), 98.2% (active). The growth inhibition in experiment [3] (setting [7]) is 53%; in experiment [3] (setting [8]) it was 98% (active); in experiment [3] (at 50.0 µM), 98.5% (active); in experiment [4] (setting [7]) it was 19%; in experiment [4] (setting [8]) it was 95% (active); in experiment [4] (at 50.0 µM), 97.5% (active). Moreover, the growth inhibition is 65% in experiment [5] (setting [7]); 98% (active) in experiment [5] (setting [8]); 98.1% (active) in experiment [5] (at 50.0 µM); 68% in experiment [6] (setting [7]); 99% (active) in experiment [6] (setting [8]); 98.1% (active) in experiment [6] (at 50.0 µM).
Regarding `CC(O)CC(O)CC1CCCO1` (stereo not given), the growth inhibition in experiment [1] (setting [7]) is 5%; in experiment [1] (setting [8]), 22%; in experiment [1] (at 50.0 µM), 39.2%; in experiment [2] (setting [7]), 1%; in experiment [2] (setting [8]), 9%; in experiment [2] (at 50.0 µM) it was 35.6%. The growth inhibition in experiment [3] (setting [7]) is 1%; in experiment [3] (setting [8]), 4%; in experiment [3] (at 50.0 µM) it was 25.2%; in experiment [4] (setting [7]), 2%; in experiment [4] (setting [8]) it was 9%; in experiment [4] (at 50.0 µM), 33.1%. In addition, the growth inhibition is 3% in experiment [5] (setting [7]); 19% in experiment [5] (setting [8]); 82.7% (active) in experiment [5] (at 50.0 µM); 3% in experiment [6] (setting [7]); 8% in experiment [6] (setting [8]); 41.2% in experiment [6] (at 50.0 µM).
`NCCCNCc1c2ccccc2c(CNCCCN)c2ccccc12`: the growth inhibition was 6% in experiment [1] (setting [7]); 6% in experiment [1] (setting [8]); 10.7% in experiment [1] (at 50.0 µM); -7% in experiment [2] (setting [7]); -7% in experiment [2] (setting [8]); 43.4% in experiment [2] (at 50.0 µM). Further, the growth inhibition was 1% in experiment [3] (setting [7]); 1% in experiment [3] (setting [8]); 58.9% in experiment [3] (at 50.0 µM); 24% in experiment [4] (setting [7]); 24% in experiment [4] (setting [8]); 56.1% in experiment [4] (at 50.0 µM). In addition, the growth inhibition in experiment [5] (setting [7]) is 15%; in experiment [5] (setting [8]), 15%; in experiment [5] (at 50.0 µM), 33.8%; in experiment [6] (setting [7]) it was 4%; in experiment [6] (setting [8]), 4%; in experiment [6] (at 50.0 µM) it was 74.5% (active).
For `Oc1ccc(CNC2CCCCC2)cc1`, the growth inhibition in experiment [1] (setting [7]) was -4%; in experiment [1] (setting [8]) it was 4%; in experiment [1] (at 50.0 µM) it was 70.8% (active); in experiment [2] (setting [7]) it was -13%; in experiment [2] (setting [8]), -20%; in experiment [2] (at 50.0 µM) it was 31.2%. Besides, the growth inhibition in experiment [3] (setting [7]) is -5%; in experiment [3] (setting [8]), 10%; in experiment [3] (at 50.0 µM), 79.8% (active); in experiment [4] (setting [7]), -2%; in experiment [4] (setting [8]), -11%; in experiment [4] (at 50.0 µM), 50.5%. Moreover, the growth inhibition in experiment [5] (setting [7]) is -14%; in experiment [5] (setting [8]) it was -20%; in experiment [5] (at 50.0 µM), 37.4%; in experiment [6] (setting [7]), 1%; in experiment [6] (setting [8]), -25%; in experiment [6] (at 50.0 µM), 46.9%.
In the case of `CC(=O)NC1C(=O)CC(c2ccccc2)N(C)C1c1ccccc1` (stereo not given), the growth inhibition in experiment [1] (setting [7]) was 2%; in experiment [1] (setting [8]), 2%; in experiment [1] (at 50.0 µM) it was 7.55%; in experiment [2] (setting [7]), 2%; in experiment [2] (setting [8]) it was 6%; in experiment [2] (at 50.0 µM), 6.55%. Moreover, the growth inhibition is -2% in experiment [3] (setting [7]); 1% in experiment [3] (setting [8]); 25.3% in experiment [3] (at 50.0 µM); 4% in experiment [4] (setting [7]); 0% in experiment [4] (setting [8]); 36.1% in experiment [4] (at 50.0 µM). The growth inhibition was 2% in experiment [5] (setting [7]); 3% in experiment [5] (setting [8]); 18% in experiment [5] (at 50.0 µM); 1% in experiment [6] (setting [7]); -7% in experiment [6] (setting [8]); 31.7% in experiment [6] (at 50.0 µM).

Source of the values: PubChem BioAssay (NCI).
